The list is not random: actives were taken first. Their share in the collection is about 27%.
CYP2C19 act – cytochrome P450 2C19 (human) activation; P33261; recombinant CYP2C19, luciferin-H EGE luminescence; active compounds read high; 0 = fully inhibited enzyme, 1 = untreated enzyme; activation factor at 5 µM; 96,000 tested, under 10 active;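 active means activation factor of at least 2 at 5 µM in the primary screen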;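 further: 0 = wells with 2.5 mM tranylcypromine and 1 = vehicle-only wells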
sEH act – activators of human soluble epoxide hydrolase. 91,000 tested, 0.04% active. P34913. purified human sEH enzymatic activity, activator screen. activation, % at 2 µM; in the data active means activation above about 37%
CYP2C19 inh – blocks human cytochrome P450 2C19; P33261; 96,000 tested, 21% active; CYP2C19 Supersomes, luciferin-H EGE luminescence, 30 min; inhibition, % at 5 µM;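 active means CYP2C19 inhibition above a set limit at 5 µM in the primary screen, cut at about 50% in these data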;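 further: plate controls were negative control wells for no effect and 2.5 mM tranylcypromine positive control for full effect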
sEH inhibitor – inhibitors of human soluble epoxide hydrolase; P34913; recombinant human sEH enzymatic activity assay; inhibition, % at 2 µM; 91,000 tested, 0.34% active; in the data active means inhibition above about 80%
CYP2C9 act – increases human cytochrome P450 2C9 activity; recombinant CYP2C9, luciferin-H conversion, luminescence; active compounds read high; factor 1 = untreated enzyme, 0 = blocked; activation factor at 5 µM; 96,000 tested, 1.4% active; AID 1024;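 active means activation factor of 2 or more for CYP2C9 at a 5 µM dose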;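 further: 0 = sulfaphenazole-blocked wells and 1 = vehicle-only wells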
Target sequence (P11712 whole entry, looked up): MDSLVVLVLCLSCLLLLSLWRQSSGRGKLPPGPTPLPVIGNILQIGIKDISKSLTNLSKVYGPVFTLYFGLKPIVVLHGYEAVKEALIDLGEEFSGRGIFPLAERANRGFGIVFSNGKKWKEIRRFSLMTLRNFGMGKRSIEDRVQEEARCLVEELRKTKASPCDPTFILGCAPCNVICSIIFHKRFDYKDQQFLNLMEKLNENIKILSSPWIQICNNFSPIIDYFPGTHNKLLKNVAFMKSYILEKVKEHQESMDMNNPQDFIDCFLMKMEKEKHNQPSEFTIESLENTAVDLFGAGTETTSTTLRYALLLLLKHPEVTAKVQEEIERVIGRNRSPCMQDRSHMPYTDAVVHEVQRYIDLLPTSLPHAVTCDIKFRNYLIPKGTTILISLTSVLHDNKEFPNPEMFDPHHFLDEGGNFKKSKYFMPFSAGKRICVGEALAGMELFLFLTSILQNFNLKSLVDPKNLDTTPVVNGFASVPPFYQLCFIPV
CYP2C9 inhib – inhibitors of human CYP2C9; inhibition, % at 5 µM; 96,000 tested, 20% active; CYP2C9 Supersomes, luciferin-H conversion, luminescence; P11712;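 active means blocking of liver enzyme CYP2C9 beyond about 50% at 5 µM, limit read from the data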
* = called active by the depositor; x = no result shown.

SMILES	CYP2C19 act	sEH act	CYP2C19 inh	sEH inhibitor	CYP2C9 act	CYP2C9 inhib
O=C(Cn1cnc2ccccc2c1=O)Nc1nnc(SCc2ccccc2)s1	1	-3	-2	4	0.9	9
O=C(O)c1ccc(NS(=O)(=O)c2ccc(Cl)c(Cl)c2)cc1O	1	x	-4	x	0.8	24
Cn1c(=O)c2c(nc(NCCCO)n2C/C=C/c2ccccc2)n(C)c1=O	0.1	-7	90*	9	0.3	68*
Cc1cccc(N2CCN(C(=O)C34CC5CC(CC(C5)C3)C4)CC2)c1C	0.8	-7	22	7	0.7	29
COc1ccc(-c2nnc(SCC(=O)Nc3ccc(C)cc3)n2C)cc1	0.7	1	29	-3	0.6	40
C1=C(CCNCC2CC2)CCCC1	0.5	21	54*	-21	1.6	-56
NC(=O)c1ccccc1NS(=O)(=O)Cc1ccccc1	0.5	8	50	-10	4*	-295
Cc1cc(C(F)F)nn1CC(=O)NCc1ccc(Cl)cc1Cl	x	-20	x	19	x	x
CCOCCn1c(CN(Cc2ccccc2)Cc2ccccc2)nc2c1c(=O)n(C)c(=O)n2C	0.2	x	76*	x	0.1	94*
CN1CCN(C2=C(Cl)C(=O)N(CCc3ccccc3)C2=O)CC1	0.4	-5	56*	7	0.9	14
O=C(Nc1ccc(Cl)c(Cl)c1)c1ccncc1	0	-12	96*	11	0.5	54*
COc1ccc(S(=O)(=O)Nc2ccc3c(c2)COC3=O)cc1OC	0.2	-6	84*	7	0.6	39
CC(=O)CSc1nc2ccccc2s1	0.9	2	11	-2	1.1	-13
N#Cc1c(N2CCN(C(=O)c3ccccc3Cl)CC2)nc(-c2ccccc2)c2c1CCCC2	0.5	16	50*	-15	0.4	64*
CCOC(=O)CSc1nnc2n(Cc3ccccc3)c(=O)c3c4c(sc3n12)CCC4	0.8	15	17	-14	0.6	37
CCNc1nc(SC(C)C(=O)Nc2ccccc2)nc(N2CCOCC2)n1 (stereo unspecified)	0.9	-11	10	11	0.4	56*
CCOC(=O)c1cccc(NC(=O)Cn2c(CC(=O)N3CCCC3)nc3ccccc32)c1	0.8	-23	17	22	0.1	88*
C=CCN1C(=O)C(Cc2ccccc2)S/C1=N/N=C/c1cccs1 (stereo unspecified)	0.8	-8	23	9	0.3	68*
CC(=O)N(C)c1nnc(-c2ccccn2)s1	x	13	x	-10	x	x
Cc1oc(-c2ccc(Cl)cc2)nc1CN1CCCC(C(=O)NCCCN2CCCC2=O)C1 (stereo unspecified)	0.8	x	22	x	0.8	23
Cc1ccccc1N1C(=O)CC(N(O)c2ccccc2)C1=O (stereo unspecified)	0.3	4	74*	-2	1.2	-20
COc1ccc(C(=O)N2CCN(c3ccc(C)cc3)CC2)cc1OC	0.9	-3	13	2	1.8	-75
Cc1cccc(NC(=O)C2CCCN2C(=O)Oc2ccccc2)c1 (stereo unspecified)	0.1	-10	88*	13	0.4	57*
CC(=O)Nc1nc(C)c(-c2csc(Nc3cccc([N+](=O)[O-])c3)n2)s1	0.2	0	83*	-1	0.1	89*
CCn1cc(C(=O)NC2CCc3ccccc32)c(=O)c2ccc(C)nc21 (stereo unspecified)	0.8	-79	24	79	1.1	-6
SMILES	CYP2C19 act	sEH act	CYP2C19 inh	sEH inhibitor	CYP2C9 act	CYP2C9 inhib
CC(C)c1nc2cc3ccccc3cc2[nH]1	0.9	4	12	-4	0.9	13
COc1cc2nc(SCc3c(C)noc3C)n(CCC3=CCCCC3)c(=O)c2cc1OC	0.7	8	33	-8	0.3	74*
CC(C)(C)NC(=O)CSc1nc(O)cc(=O)n1-c1ccccc1	0.9	12	9	-11	0.6	44
COC(=O)CN1C(=O)C(O)(CC(=O)c2ccc(C)cc2)c2cc(Br)ccc21 (stereo unspecified)	0.7	x	35	x	0.8	17
CCn1c(SCC(=O)NCc2ccc(C)cc2)nnc1-c1ccncc1	0.8	-1	20	1	0.6	43
COc1cc(C)ccc1OCCOCCOc1ccccc1Br	0.7	0	27	2	0.9	11
CN1c2ccccc2C(O)=C(C(=S)Nc2ccccc2)S1(=O)=O	1	x	1	x	0.2	82*
O=C(NCC1(c2ccccc2)CCCC1)C1(c2ccccc2)CCCC1	x	4	x	0	x	x
CCOc1ccc(C2=Nn3c(nnc3-c3ccc(OC)cc3)SC2)cc1	1	6	-1	-6	0.9	11
Cc1c(C#N)c2ccccc2n1CC(=O)NCc1ccccc1	x	-1	x	1	x	x
CCNC(=O)C1CC(=O)OC12CCCCC2 (stereo unspecified)	0.7	3	31	-3	1	0
COC(=O)C(Cc1ccc(OC(=O)c2ccc(C)cc2)cc1)N1Cc2ccccc2C1=O (stereo unspecified)	0.7	-12	28	13	0.5	50*
CCCn1cnc2c(c1=O)c1nc3ccccc3nc1n2Cc1ccccc1OC	0.9	-1	9	4	0.9	13
Cc1cc(NC(=O)CSc2nc(-c3ccccc3)c(C#N)c(=O)[nH]2)no1	0.9	-9	8	11	0.3	70*
O=C(N/N=C/c1ccc(OCCCF)cc1)c1cc(OCC(F)(F)F)ccc1OCC(F)(F)F	0.6	4	37	-6	0.7	31
COc1ccc(OC)c(S(=O)(=O)N2CCC(C(=O)NCc3ccccc3OC)CC2)c1	0.7	-35	35	32	2.4*	-144
CCC(C(=O)NC1CCCC1)N(Cc1ccc2c(c1)OCO2)C(=O)c1snc(C(N)=O)c1N (stereo unspecified)	0.1	11	92*	-11	0.6	44
CCOc1cc(Br)ccc1S(=O)(=O)NCc1ccccc1	0.3	7	71*	-4	1.5	-45
O=C(CN(C(=O)CCC(=O)Nc1nccs1)c1ccccc1F)NCC1CCCO1 (stereo unspecified)	0.7	4	26	-4	0.6	43
Cc1ccccc1/C=C1\CCCc2ccccc2C1=O	x	9	x	-12	x	x
O=C(CSc1ccccc1)NCc1ccco1	x	-13	x	16	x	x
Cc1nnc(SCc2nnc(-c3ccccc3Br)o2)n1-c1ccccc1	0.2	4	82*	-1	2*	-96
COc1ccc(S(=O)(=O)N(C)CC(=O)N2CCN(Cc3ccccc3)CC2)cc1C	0.7	5	32	-7	2.4*	-137
O=C(O)C1CC(=O)N(c2ccc(OCc3c(F)cccc3Cl)cc2)C1 (stereo unspecified)	1	-6	-2	5	0.9	7
CCOC(=O)C1=C(C)N=c2s/c(=C\c3ccncc3)c(=O)n2C1c1ccc2c(c1)OCO2 (stereo unspecified)	0.2	x	85*	x	0.2	85*
Cc1ccc(C(=O)OCC(=O)Nc2cc(F)ccc2F)cc1NC(=O)c1ccco1	0.7	-4	27	6	0.8	20
Cc1ccc(OCCCC(=O)N2CCOCC2)cc1	0.2	-4	75*	3	1.1	-8

Compound activity deposited in PubChem BioAssay by several laboratories.
